According to ChEMBL document CHEMBL4513216, “Probing the Open Global Health Chemical Diversity Library for Multistage-Active Starting Points for Next-Generation Antimalarials” (ACS Infect Dis, 2020):
In all, about 69,000 compounds went through this assay and about 8,600 (12%) showed an effect of 50% or more. For the sample, strong results were picked, then their nearest neighbours and some compounds at random.

Test system: Plasmodium berghei
Experiment: Screen against P. berghei liver stage (PbLuc), transformed with Luciferase, at 10uM
Type: functional, HepG2
Settings: tested at 10 uM

| Structure (SMILES) | INHIBITION [%] |
| --- | --- |
| COc1ncc(CN2CCCC(c3[nH]ncc3S(C)(=O)=O)C2)cn1 (centres undefined) | 7.05 |
| CN(Cc1cc(C(C)(C)C)n[nH]1)C(=O)c1ccccc1C1CCNC1 (centres undefined) | -23.2 |
| COc1ccc(C)cc1CN1CCCC1Cn1nc(C)nc1C (centres undefined) | 25.3 |
| O=C(CN1C=Nc2ccccc2S1(=O)=O)NCCCc1ccccc1 | 55.2 |
| COc1ccc(CNc2c(C)cnc3c2c(=O)n(C)c(=O)n3C)cc1 | 9.79 |
| O=S(=O)(NCc1ccc(S(=O)(=O)N2CCCC2)s1)c1ccc(F)cc1Cl | 18.3 |
| Cc1nn(C)cc1C(=O)NCc1cc(N(C)C)nc2ccccc12 | -17.8 |
| c1cnc(N2CCCC3(CCN(c4ncccn4)C3)C2)nc1 (centres undefined) | 44.8 |
| Cc1cc(NCCc2nc(C)cs2)nc(-c2cccnc2)n1 | -25.1 |
| CN(c1ccncn1)C1CC2(CCN(C(=O)Cc3cccs3)C2)C1 (centres undefined) | 51.5 |
| COc1ccccc1OCc1cc(C(=O)N2CC(O)C2)n[nH]1 | -34.5 |
| O=C(NCCCc1ccccn1)c1cn(CCN2CCNCC2)nn1 | -37.8 |
| Cc1noc(C)c1CN(C)C(=O)CCOc1ccc(Cl)cc1 | 2.65 |
| CCOCc1nn(C)c2c1CN(Cc1cccs1)CC2 | 32.1 |
| CN(C)C(=O)c1coc(COc2ccccc2)n1 | 19.4 |
| CCC1(CO)CCCN(Cc2nccn2Cc2ccccc2)C1 (centres undefined) | -82.2 |
| Cc1ccc(N2CC[C@H](OCC3CC3)[C@@H]2Cc2cccnc2)nn1 | 42.4 |
| CC(Nc1ncnc2sccc12)c1cnn(C)c1 (centres undefined) | 38.7 |
| Cc1ccc(CN2CCC3(C2)C(=O)N(CC(C)C)c2ccccc23)s1 (centres undefined) | 65.1 |
| CC(C)C1CCCN1CC(=O)NCc1ccc(OCC(N)=O)cc1 (centres undefined) | 12.8 |
| O=C(Nc1ccccc1)N1C[C@@H]2C[C@H](C(=O)N3CCOCC3)[C@H](C1)O2 | 55.4 |
| Cc1cc(-c2cnn(CCNC(=O)c3snnc3C)c2C2CC2)on1 | 21.9 |
| N#Cc1cccc(NC(=O)CCn2nc(-c3cccs3)oc2=O)c1 | 38.8 |

| Structure (SMILES) | INHIBITION [%] |
| --- | --- |
| CNC(=O)CN1CC[C@H]2CN(C(=O)c3cccc(C)c3)C[C@H]2C1 | 8.52 |
| Cc1noc(C)c1CN1CCO[C@H]2CN(Cc3cccnc3)C[C@H]21 | 14.6 |
| CCC(CC)CS(=O)(=O)NC(=O)C1CCC1 | 7.49 |
| CCC[C@H]1CN(Cc2cncn2C)C[C@@H]1NC(=O)C1(COC)CCC1 | 28 |
| Cc1cc(N2CCCC2c2nc(C)cc(CCC(=O)O)n2)ncn1 (centres undefined) | 9.93 |
| COCCN1CCN(Cc2cnc(C)nc2)CC1 | -9.32 |
| CC(=O)N1CCCC2(C1)CN(c1nncs1)CCO2 (centres undefined) | 34 |
| c1cnc(N2CCC3(CC2)CN(CC2CC2)c2ccccc23)nc1 | 83.2 |
| O=c1[nH]c2ncccc2n1C1CCNCC1 | -6.18 |
| CC(=O)N1CCCn2nc(CNS(=O)(=O)N3CCC(C)CC3)cc2C1 | 15.7 |
| CC(C)(C)OC(=O)N[C@@H]1C[C@@H](O)CN(C(=O)c2ccc(F)cc2)C[C@H]1O | 6.26 |
| Cc1ccccc1-c1noc(CN2CCc3nn(C)c(=O)cc3C2)n1 | 7.08 |
| CCS(=O)(=O)N1Cc2ccccc2CC1C(=O)OCc1cc(C)no1 (centres undefined) | 60.2 |
| O=C(NCCNc1cnccn1)N1CCN(Cc2cccnc2)CC1 | 65.5 |
| COc1ccnc(N2CCN(Cc3nc(-c4ccoc4)no3)CC2)c1 | 9.52 |
| CNC(=O)[C@@H](c1ccccc1OC)N1CCC[C@H]1C(=O)N1CC[C@@H](O)C1 | -63.5 |
| Cc1nc(CN2CCc3nn(C)c(=O)cc3C2)oc1C | -3.7 |
| N#Cc1cccc(OCCN2CCOC(Cn3cccn3)C2)c1 (centres undefined) | 0.411 |
| O=C(C1CCC1)N1CCC2(COCc3cnc(N4CCOCC4)nc32)C1 (centres undefined) | -4.56 |
| CCc1nnc(CN(C)C(=O)C(CC)n2c(CC)nc3ccccc32)o1 (centres undefined) | 52.7 |
| CCN(C)C(=O)Cn1c(-c2ccco2)nn(-c2ccccc2OC)c1=O | 33.3 |
| N#Cc1ccc(OC2CCN(C(=O)c3cncc(Br)c3)CC2)nc1 | 54.5 |
| O=S(=O)(C1CC1)N1CCC2(CCCN(c3ncccn3)C2)C1 (centres undefined) | 19.6 |

| Structure (SMILES) | INHIBITION [%] |
| --- | --- |
| CCN(CCC(F)(F)F)C(=O)Nc1cccc(N2CCOCC2)c1 | 3.47 |
| CCOCC1CN(C(=O)c2ccncn2)Cc2cnn(C)c21 (centres undefined) | 1.48 |
| OC1(Cn2ccc3ncccc32)CCN(Cc2ccccc2F)CC1 | 70.1 |
| CO[C@@H]1CC[C@@H](N(C)C(=O)c2cn3cc(C)ccc3n2)[C@H]1O | -2.65 |
| N#Cc1cccnc1OC1CCNCC1 | 5.58 |
| CNC(=O)c1cccc(Nc2cnn(C)c2)c1 | 23.6 |
| CCc1nc(-c2cncnc2C2CCCNC2)no1 (centres undefined) | 20.25 |
| Cc1nccc(N[C@H]2CN(CC(C)(C)N3CCOCC3)C[C@@H]2C2CC2)n1 | -10.6 |
| Cc1ccc(C(=O)N2C[C@@H](NS(C)(=O)=O)[C@H](C(C)C)C2)cc1O | 18 |
| CCc1nnc(Nc2cccc(C3CCN(C(=O)CNC)CC3)n2)s1 | -17.7 |
| O=C(NCCN1CCCCCC1=O)c1ccc(=O)[nH]n1 | 33.7 |
| Brc1ccc(CNCc2nnc3n2CCC3)s1 | 36.7 |
| CCOc1ccc(CNC(C)c2c(C)nn(C)c2C)cc1 (centres undefined) | -88.5 |
| c1ccc2c(c1)CC(n1ccnc1-c1cc3n(n1)CCCNC3)CO2 (centres undefined) | 18.5 |
| Cc1nn(CN(Cc2ccsc2)C2CC2)c(=O)c2noc(C)c12 | 63.8 |
| CCN(C(=O)CN1CCCC1c1cc(C)no1)c1ccccc1C (centres undefined) | 62.4 |
| Cc1n[nH]c(C)c1-c1cnc(CC2CCN(C(C)C)CC2)cn1 | 23.2 |
| CCCn1cc(C(=O)NCCC(=O)NC2CCCCC2)c(C)n1 | -5.12 |
| Cc1nc2cc(=O)[nH]n2c(C)c1CC(=O)Nc1cn[nH]c1 | 53.9 |
| CCCN1CCC(Cc2noc(-c3[nH]cnc3C)n2)CC1 | -1.85 |
| CN1CCN(c2ccccc2CNC(=O)Cc2ccccc2F)CC1 | 14.3 |
| OC(CN1CCN(Cc2cc(F)cc(F)c2)CC1)C1CC1 (centres undefined) | 5.85 |
| Cn1cccc1CN1CCC2(CC1)CCN(C(=O)c1cnccn1)CC2 | 39.5 |
